Assay results as given in the supplement of paper PMC4723716.

System: Plasmodium falciparum NF54 gametocytes
Assay: viability index relative to DMSO control (fraction); higher = less gametocyte killing
Conditions: 12.5 µM, incubation time: 72 h
Outline: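 Each stage (I–V) of P. falciparum NF54 gametocytes was incubated with compound at 12.5 µM in 384-well plates, in 40 µl of serum-containing medium at 0.50% gametocytemia and 1.25% hematocrit, for 72 hr at 37°C under low oxygen. After 5 µl of 5 µM MitoTracker Red CMXRos was added for 20 min, 5 µl from each well was moved into 40 µl of 500 nM dye in serum-free medium and imaged across three fields after 30 min. The viability index is the gametocyte particle count divided by the plate mean of the solvent-only wells.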

[1] = gametocyte stage: Stage I viability index
[2] = gametocyte stage: Stage II viability index
[3] = gametocyte stage: Stage III viability index
[4] = gametocyte stage: Stage IV viability index
[5] = gametocyte stage: Stage V viability index

| SMILES | viability index [1] | viability index [2] | viability index [3] | viability index [4] | viability index [5] |
| --- | --- | --- | --- | --- | --- |
| COc1ccc2c(=O)cc(C(Cl)(Cl)Cl)oc2c1 | 0.0166 | 0.146 | 0.512 | 0.623 | 0.56 |
| CC1CC(C)CN(C(=O)c2ccc(Cl)cc2Cl)C1 (stereo not given) | 0.95 | 0.871 | 0.962 | 0.951 | 1.01 |
| CCOC(=O)c1cnc2ccc(OC)cc2c1NCc1ccccc1 | 0.309 | 0.535 | 0.991 | 0.835 | 0.87 |
| Nc1ccn(C2O[C@H](CO)[C@@H](O)[C@H]2O)c(=O)n1 (stereo not given in full) | 0.976 | 1.14 | 0.955 | 1.07 | 1.1 |
| CC1CCCCN1CCCNC(=O)c1ccc2c(c1)sc1nc(-c3ccc(F)cc3)cn12 (stereo not given) | 0.113 | 0.443 | 1.05 | 1.2 | 1 |
| CCCCCCc1cc2cc(-c3csc(C=Cc4ccccc4)n3)c(=O)oc2cc1O | 0.309 | 0.313 | 0.621 | 0.797 | 0.636 |
| CC(C)(C)c1ccc(C(=O)Nc2nc3ccccc3s2)cc1 | 0.787 | 0.834 | 0.813 | 0.812 | 0.736 |
| COc1ccc2nc(C)cc(Nc3ccccc3O)c2c1 | 0.139 | 0.625 | 1.04 | 1.09 | 0.912 |
| CN1CCN(c2nc(Nc3ccc(O)cc3)nc3ccccc23)CC1 | 0.0262 | 0.247 | 0.796 | 0.927 | 0.74 |
| Oc1c(CN2CCN(c3ccccc3F)CC2)cc(Br)c2cccnc12 | 0.0376 | 0.0566 | 0.0353 | 0.0253 | 0.026 |
| Cc1c(C)n(Cc2ccc(F)cc2)c2ccc(C(=O)NCc3ccco3)cc12 | 0.478 | 0.756 | 0.932 | 0.827 | 1 |
| CCOc1cc(Br)c(C(C)NC(=O)c2cccc(OC)c2)cc1OCC (stereo not given) | 0.465 | 0.412 | 0.58 | 0.748 | 0.648 |
| COc1cccc(NC(=O)Cn2c(C)c(C#N)c3ccccc32)c1 | 0.0586 | 0.129 | 0.252 | 0.605 | 0.363 |
| CC(=O)c1ccc(NC(=O)CSc2nc(-c3ccccc3Cl)ns2)cc1 | 0.102 | 0.308 | 0.308 | 0.62 | 0.584 |
| N=c1n(CCN2CCCCC2)c2ccccc2n1CC(=O)c1ccc(Cl)c(Cl)c1 | 0.115 | 0.281 | 0.848 | 0.886 | 0.753 |
| COc1ccc(-c2nc3cc(Cc4ccc5[nH]c(-c6ccc(OC)cc6)nc5c4)ccc3[nH]2)cc1 | 0.0276 | 0.441 | 0.864 | 0.809 | 0.538 |
| COc1cccc(Nc2nc(N)c3ccccc3n2)c1 | 0.131 | 0.524 | 0.786 | 0.797 | 0.649 |
| CCOc1cc2c(cc1OCC)C(c1cc(OC)c(O)cc1Cl)NCC2 (stereo not given) | 0.0243 | 0.0957 | 0.513 | 0.723 | 0.626 |
| COc1ccccc1CNC(=O)CCn1c(=O)[nH]c2ccsc2c1=O | 0.477 | 0.712 | 1 | 0.805 | 0.769 |
| Cc1ccc(S(=O)(=O)c2c(COC(=O)c3cccc(C)c3)c(-c3ccccc3)nn2C)cc1 | 0.982 | 0.881 | 0.943 | 0.769 | 0.922 |
| CCCCCC(=O)N1c2ccccc2N=C2CC(c3ccc(OC)c(OC)c3)CC(O)=C2C1c1ccc(C(F)(F)F)cc1 (stereo not given) | 0.0365 | 0.0251 | 0.0919 | 0.219 | 0.429 |
| Cc1ccc(CN2CCC(C(=O)Nc3ccc(-c4cc5ccccc5[nH]4)cc3)CC2)o1 | 0.00663 | 0.313 | 0.43 | 0.422 | 0.396 |
| CCN(CC)S(=O)(=O)c1ccc(-c2csc(Nc3ccc(C)c(C)c3)n2)cc1 | 0.544 | 0.506 | 0.532 | 0.733 | 0.352 |
| CC(C)(C)c1ccc(C2CC3=Nc4ccccc4N(C(=O)c4ccccc4Cl)C(c4ccc(F)cc4)C3=C(O)C2)cc1 (stereo not given) | 0.278 | 0.223 | 0.472 | 0.503 | 0.429 |
| CCOc1ccc(N2C(N)=NC(N)=NC2(C)C)cc1 | 1.12 | 0.909 | 0.844 | 0.959 | 1.08 |
| CC1CCN(Cc2ccc(NC(=O)c3cc4ccc5cccnc5c4[nH]3)cc2)CC1 | 0.265 | 0.505 | 0.902 | 0.954 | 0.769 |
| CN1CCN(c2ccc(Nc3c4ccccc4nc4ccccc34)cc2)CC1 | 0.0453 | 0.0029 | 0.0523 | 0.146 | 0.121 |

| SMILES | viability index [1] | viability index [2] | viability index [3] | viability index [4] | viability index [5] |
| --- | --- | --- | --- | --- | --- |
| CN1C=C(c2ccc3ccccc3n2)C(c2c[nH]c3ccccc23)c2ccccc21 (stereo not given) | 0.178 | 0.0874 | 0.273 | 0.294 | 0.351 |
| CCCCOc1ccc(C(=O)Nc2cc(C)on2)cc1 | 1.02 | 0.815 | 0.973 | 0.942 | 0.78 |
| COCCNCC(O)Cn1c2ccc(Cl)cc2c2cc(Cl)ccc21 (stereo not given) | 0.105 | 0.0937 | 0.407 | 0.511 | 0.429 |
| Cc1ccc2cc3c(N)c4c(C)ccc(C)c4nc3nc2c1 | 0.0542 | 0.005 | 0.0231 | 0.00316 | 0.026 |
| COc1cccc(C=Cc2nc(=O)c3ccccc3o2)c1OC | 0.751 | 0.717 | 0.809 | 0.948 | 0.967 |
| CCOc1ccc(CN2CCN(CC(O)COc3ccc(OCC(O)CN4CCN(Cc5ccc(OCC)cc5)CC4)cc3)CC2)cc1 (stereo not given) | 0.076 | 0.114 | 0.133 | 0.104 | 0.0519 |
| CCCCc1c(CCC)c(=N)c2ccccc2n1C | 1.05 | 0.911 | 1 | 0.918 | 0.701 |
| FC(F)(F)c1cccc(CNC2CCN(CCc3ccccc3)CC2)c1 | 0.0431 | 0.464 | 0.856 | 0.83 | 0.802 |
| COc1ccc(NC(=O)C2c3ccccc3C(=O)N(CC(C)C)C2c2cccs2)cc1 (stereo not given) | 0.0343 | 0.0087 | 0.0354 | 0.216 | 0.0549 |
| CCCOCc1cc(CN2CCN(c3cccc(Cl)c3)CC2)c(O)c2ncccc12 | 0.00962 | 0.0225 | 0.0244 | 0.0127 | 0 |
| COc1cccc(O)c1CN1CCC2(CCCN(Cc3ccc(F)cc3)C2)C1 (stereo not given) | 0.0144 | 0.0986 | 0.446 | 0.602 | 0.615 |
| CC(C)OCc1cc(CN2CCN(c3cccc(Cl)c3)CC2)c(O)c2ncccc12 | 0.00331 | 0.0328 | 0.0297 | 0.0243 | 0.011 |
| CN(C)c1ccc(C(O)(c2ccc(N(C)C)cc2)c2ccc(N(C)C)cc2)cc1 | 0.157 | 0.0203 | 0.0948 | 0.0608 | 0.11 |
| OC(Cn1nnc2ccccc21)Cn1c2ccc(Br)cc2c2cc(Br)ccc21 (stereo not given) | 0.634 | 0.684 | 1.04 | 0.972 | 1.21 |
| Cc1cc(Nc2ccc(C)c(Cl)c2)n2nc(C(F)(F)F)nc2n1 | 0.881 | 1.23 | 0.983 | 1.08 | 0.945 |
| Cc1ccc(-c2cc3c(SCC(=O)Nc4cc(C(F)(F)F)ccc4Cl)nccn3n2)cc1 | 1.03 | 0.896 | 1.11 | 0.921 | 0.791 |
| COc1ccc(CCN2CCC(CN(C)Cc3cnn(-c4ccccc4)c3)CC2)cc1 | 0.203 | 0.496 | 0.508 | 0.498 | 0.418 |
| COc1ccc(C2c3ccc4ccccc4c3Oc3ncn(CCCN(C)C)c(=N)c32)cc1 (stereo not given) | 0.0367 | 0.0483 | 0.0339 | 0.0316 | 0 |
| CCCC(c1nnnn1C1CCCCC1)N1CCN(C(=O)c2ccco2)CC1 (stereo not given) | 1.04 | 0.976 | 1.01 | 1.02 | 1.16 |
| O=C(NC(c1ccccc1)c1ccc2cccnc2c1O)c1ccccc1 (stereo not given) | 0.00552 | 0.029 | 0.0453 | 0.103 | 0.0769 |
| CCCCCCOC(=O)C1=C(C)NC(=O)NC1c1ccccc1F (stereo not given) | 0.924 | 0.896 | 1.03 | 1.04 | 1.13 |
| O=c1cc(NC2CCN(CCCc3ccccc3)CC2)c2cc(Cl)ccc2o1 | 0.028 | 0.408 | 0.815 | 0.848 | 0.675 |
| CN(C)c1ccc(-c2nc3cc(N)ccc3[nH]2)cc1 | 0.0873 | 0.566 | 0.962 | 0.939 | 0.725 |
| CC1CC2=C(CC1CNCCCN(C)C)C(C)(C)CCC2 (stereo not given) | 0.383 | 0.362 | 0.48 | 0.468 | 0.312 |
| COc1cc2c3cc1Oc1c(OC)c(OC)cc4c1C(Cc1ccc(O)c(c1)Oc1ccc(cc1)CC3N(C)CC2)N(C)CC4 (stereo not given) | 0.25 | 0.465 | 0.592 | 0.528 | 0.468 |
| CCN(CC)CCNc1ncnc2c1[nH]c1ccc(Br)cc12 | 0.0398 | 0.36 | 0.635 | 0.641 | 0.396 |
